Assay outcomes as filed in PubChem.
This is a sample that favours compounds with a hit; in the whole collection about 5.4% have one here.
FMDV inh: High Throughput Screening for Foot and Mouth Disease Virus Antivirals; FMDV antiviral cell-based qHTS; Potency, µM (titrated, usually from 57.9 µM), inactives show at the top dose activity change, negative = inhibition, hits mostly inhibitors; hit rate 1.2% among 410,000; calls by dose curve; tested in HEK293T cells; also: read-out not given here; nearly all actives have a fitted effect of over 45% in size
Sm TGR block: qHTS Assay for the Inhibitors of Schistosoma Mansoni Peroxiredoxins; Schistosoma mansoni thioredoxin glutathione reductase (TGR), Q962Y6; purified TGR, DTNB reduction, TNB absorbance 405 nm; AID 485364, 2010; hit rate 3% among 360,000; Potency, µM (highest dose often 114 µM), inactives show at the highest dose activity change, negative = inhibition, usual class: inhibitors; active = well fitted inhibition curve with a large enough effect; inconclusive = small, poorly fitted or top-dose-only effect; inactive = no such curve, though single readings can be large or run the other way; also: nearly all actives have a fitted effect of over 60% in size
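TGR 20 nM + NADPH 100 uM (dispensed conc.), cpd preinc 15 min RT; start with NADPH (500 uM addition) then DTNB (15 mM addition). Kinetic TNB absorbance, 405 nm filter. Four-parameter Hill fit across titration.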
Lassa entry inh: qHTS for Inhibitors of binding or entry into cells for Lassa Virus; Lassa virus pseudotype entry inhibition, cell reporter; Potency, µM (top dose mostly 37.9 µM), for the others: top-dose activity change, negative = inhibition, hits mostly inhibitors; hit rate 1.2% among 300,000; calls by dose curve; tested in HEK293 cells; also: nearly all actives have a fitted effect of over 50% in size
MARV entry inh: qHTS for inhibitors of binding or entry into cells for Marburg Virus; hit rate 1.8% among 300,000; Marburg virus pseudotyped entry inhibition, cell reporter; Potency, µM (doses to about 37.8 µM), for inactives: top-dose activity change, negative = inhibition, most hits filed as inhibitors; calls by dose curve; tested in HEK293 cells
Vaccinia mCherry: qHTS for Stage-Specific Inhibitors of Vaccinia Orthopoxvirus: mCherry Reporter Primary qHTS; hit rate 0.63% among 310,000; Vaccinia virus mCherry reporter infection, fluorescence; Potency, µM (series often up to 36.5 µM), inactives show top-dose activity change, negative = inhibition, hits mostly inhibitors; AID 720579, 2013; calls by dose curve; tested in A549 cells; also: nearly all actives have a fitted effect of over 35% in size
VACV Venus inh: qHTS for Stage-Specific Inhibitors of Vaccinia Orthopoxvirus: Venus Reporter Primary qHTS. Vaccinia virus Venus reporter expression, fluorescence. Potency, µM (titrated, usually from 36.5 µM), inactives show top-dose activity change, negative = inhibition, most hits filed as inhibitors. hit rate 0.46% among 330,000; calls by dose curve; tested in A549 cells; also: nearly all actives have a fitted effect of over 30% in size
Active calls of the source: *; [ ] = dose if it differs, or a comment. % is scaled to controls: 0 for no effect and ±100 for the full control effect; potency is read from the fitted curve at half-maximal effect.

Results for COc1ccc(-c2nn(-c3ccccc3)cc2/C=N/O)cc1OC ?
FMDV inh: -6%; Sm TGR block: 2%

How did COC(=O)N1CCN(c2ccc(Cl)c(Cl)c2)CC1 do in these assays?
FMDV inh: inconclusive; Sm TGR block: 0%; Lassa entry inh: inconclusive; MARV entry inh: inconclusive

How did CCN(CC)S(=O)(=O)c1cc(NC(=O)CCCOc2ccc(C(C)=O)cc2)ccc1C do in these assays?
FMDV inh: 16µM*; Sm TGR block: -7%; Lassa entry inh: inconclusive; MARV entry inh: inconclusive; Vaccinia mCherry: -15%; VACV Venus inh: inconclusive

How did CCOC(=O)C1=NN(c2ccccc2)C(=O)/C1=C\c1ccc(N(C)C)cc1 do in these assays?
FMDV inh: 18µM*; Sm TGR block: 0%; Lassa entry inh: -1%; MARV entry inh: -3%; Vaccinia mCherry: -23%; VACV Venus inh: inconclusive

What do the screens show for `O=c1cc(/C=C/c2cccs2)[nH]c2ccccc12`?
FMDV inh: inconclusive; Sm TGR block: -13%; Lassa entry inh: 6.5µM*; MARV entry inh: 4.1µM*

What do the screens show for `CN(CC1CCOCC1)C(=O)CC1C(=O)NCCN1Cc1ccc(Cl)c(F)c1` (configuration not stated)?
FMDV inh: -19%; Sm TGR block: 28µM*

What do the screens show for `CCN(CC)CCNCC1C(=O)O[C@@H]2C[C@@]3(C)CCC[C@H](C)C3=C[C@H]12` (some centres not stated)?
FMDV inh: inconclusive; Sm TGR block: -10%; Lassa entry inh: inconclusive; MARV entry inh: -6%; Vaccinia mCherry: 4.5µM*; VACV Venus inh: 10µM*

Results for COc1cc2cc(/C=C/C(=O)c3ccco3)c(Cl)nc2cc1OC ?
FMDV inh: -13%; Sm TGR block: inconclusive; Lassa entry inh: -7%; MARV entry inh: inconclusive

Results for Cc1nc2sccn2c1CN1CCOc2ccc(CN3CCN(c4ccc(F)cc4)CC3)cc2C1 ?
FMDV inh: 8.9µM*; Vaccinia mCherry: -21%; VACV Venus inh: -22%

What do the screens show for `O=C(NN=Cc1ccc(F)cc1)c1ccccc1NS(=O)(=O)c1cccs1`?
FMDV inh: -2%

How did COc1ccc(S(=O)(=O)c2nnn(-c3ccccc3F)c2C)cc1 do in these assays?
FMDV inh: -4%; Sm TGR block: 1%; Lassa entry inh: -14%[46.1 µM]; MARV entry inh: 22%[46.1 µM]; Vaccinia mCherry: 0%; VACV Venus inh: 3%

How did CCc1nnc(N/N=C/c2cccs2)n1N do in these assays?
FMDV inh: -15%; Sm TGR block: -5%; Lassa entry inh: -2%; MARV entry inh: inconclusive; Vaccinia mCherry: 22µM*; VACV Venus inh: inconclusive

Results for C=CCc1ccc(OCC(O)CN2CCN(Cc3ccc(Cl)cc3)CC2)c(OC)c1 (configuration not stated) ?
FMDV inh: -30%; Sm TGR block: 1%; Lassa entry inh: inconclusive; MARV entry inh: 8.2µM*; Vaccinia mCherry: inconclusive; VACV Venus inh: inconclusive

Results for O=C(c1ccco1)N1CCCN(C(=O)c2ccco2)CC1 ?
FMDV inh: 0%; Sm TGR block: -22%; Lassa entry inh: 22%; MARV entry inh: 25%

Results for O=C(O)CCC(=O)CCC(=O)c1ccccc1 ?
FMDV inh: 25%; Sm TGR block: 45µM*; Lassa entry inh: 13%; MARV entry inh: -11%

What do the screens show for `CCN(Cc1ccccc1)S(=O)(=O)c1cc(C(=O)NC(C)C2CC3CCC2C3)ccc1OC` (configuration not stated)?
FMDV inh: -29%; Sm TGR block: 2%; Lassa entry inh: 3.2µM*; MARV entry inh: inconclusive; Vaccinia mCherry: -3%; VACV Venus inh: inconclusive

How did CC(Sc1nnc2c(n1)[nH]c1ccccc12)C(=O)NC1CCCCC1 (configuration not stated) do in these assays?
FMDV inh: inconclusive; Sm TGR block: -8%; Lassa entry inh: inconclusive; MARV entry inh: 4.5µM*; Vaccinia mCherry: -9%; VACV Venus inh: 2%

What do the screens show for `Cc1ccc(CCNC(=O)c2ccc(CSCc3ccccc3Cl)o2)cc1`?
FMDV inh: -23%; Sm TGR block: -29%; Lassa entry inh: -1%[46.1 µM]; Vaccinia mCherry: -18%; VACV Venus inh: -14%

How did COCCCNC(=O)Cn1c(=O)n(-c2cccc(C)c2)c(=O)c2c1c1cc(C)ccc1n2C do in these assays?
FMDV inh: 2%; Sm TGR block: 6%; Lassa entry inh: 4%[46.1 µM]; Vaccinia mCherry: 2%; VACV Venus inh: -3%

What do the screens show for `CC(=O)Oc1oc(-c2ccccc2)nc1C=Nc1ccccc1`?
FMDV inh: -19%; Sm TGR block: 18µM*; Lassa entry inh: 0%; MARV entry inh: 11%; Vaccinia mCherry: -10%; VACV Venus inh: -14%

How did CCN(CC)CCn1c(SCC(=O)NCc2ccco2)nc2c(sc3ccccc32)c1=O do in these assays?
FMDV inh: -16%; Sm TGR block: 32µM*; Lassa entry inh: inconclusive; MARV entry inh: inconclusive; Vaccinia mCherry: -12%; VACV Venus inh: -6%

How did O=C(Nc1c(C(=O)N2CCN(c3ccc(F)cc3)CC2)oc2ccccc12)c1c(F)cccc1F do in these assays?
FMDV inh: 2%; Sm TGR block: -1%; Lassa entry inh: 0%[46.1 µM]; Vaccinia mCherry: -17%; VACV Venus inh: -5%

How did Cc1ccc(CNC(=O)C2CCCN(c3ncnc4onc(-c5ccc(F)cc5)c34)C2)cc1 (configuration not stated) do in these assays?
FMDV inh: -14%; Sm TGR block: -1%; Lassa entry inh: 4%[46.1 µM]; Vaccinia mCherry: -9%; VACV Venus inh: -7%

Results for O=C(CC(c1cccs1)N1Cc2ccccc2C1=O)Nc1cccc(F)c1 (configuration not stated) ?
FMDV inh: 0%; Sm TGR block: 6%; Lassa entry inh: -2%[46.1 µM]; Vaccinia mCherry: -28%; VACV Venus inh: -22%

Results for COC(=O)NC(=C(Cl)Cl)S(=O)(=O)c1ccccc1 ?
FMDV inh: 28µM*; Sm TGR block: inconclusive; Lassa entry inh: 13µM*; MARV entry inh: inconclusive; VACV Venus inh: inconclusive

What do the screens show for `Cc1nn(-c2ccccn2)c2nc(-c3cccs3)cc(C(=O)NCc3ccco3)c12`?
FMDV inh: 0%; Sm TGR block: -25%; Lassa entry inh: 0%; MARV entry inh: -23%; Vaccinia mCherry: inactive[1.46 µM]; VACV Venus inh: -27%
